In the library only some 3.7% were active in any assay of this set; here they are far more common.
A549 viability: Nrf2 qHTS screen for inhibitors: counterscreen for cytotoxicity. A549 ARE-Fluc cells, CellTiter-Fluor viability, 18-24 h. Potency, µM (series often up to 46 µM), for the others: at the top dose activity change, negative = cytotoxicity, usual class: inhibitors. 390,000 compounds, 0.16% hits. AID 504648, 2011; also: % is scaled to controls: 0 for no effect and ±100 for the full control effect
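A549 ARE_Fluc cells in 5% FBS OPTI-MEM were exposed to compounds in concentration-response for 18-24 h at 37 deg C. Viability was read by CellTiter-Fluor fluorescence (Ex 405/Em 525) after 30 min, before the luciferase read.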
Nrf2 block: Nrf2 qHTS screen for inhibitors | A549 ARE-Fluc reporter, luciferase luminescence, 18-24 h | Potency, µM (series often up to 46 µM), for inactives: at the top dose activity change, negative = inhibition, usual class: inhibitors | 360,000 compounds, 2.1% hits; also: % is scaled to controls: 0 for no effect and ±100 for the full control effect; nearly all actives have a fitted effect of over 60% in size
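Quantitative HTS in A549 cells stably bearing an antioxidant response element-firefly luciferase construct. Inhibition of Nrf2-driven transcription was scored by luminescence after 18-24 h of compound exposure at 37 °C.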
Nrf2 ARE act: qHTS of Nrf2 Activators | AREc32 ARE-luciferase reporter (MCF7-derived line), luminescence, 24 h | Potency, µM (highest dose often 46.1 µM), for the others: at the top dose activation, usual class: activators | 410,000 compounds, 0.31% hits | AID 624171, 2012; also: % of control where 0% means no effect; nearly all actives have a fitted effect of over 65% in size
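Luminescent ARE reporter assay in AREc32_Fluc cells: overnight plating at 37 deg C, 24 hr compound incubation, Steady-Glo added, 30 min RT before reading.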
ELG1 repair inh: qHTS screen for small molecules that inhibit ELG1-dependent DNA repair in human embryonic kidney (HEK293T) cells expressing luciferase-tagged ELG1; HEK293T ELG1-luciferase reporter, luminescence, 16 h; DNA damage induced by 5-fluorouridine; Potency, µM (highest dose often 46.1 µM), for the others: at the top dose activity change, negative = inhibition, usual class: inhibitors; 330,000 compounds, 2.3% hits; AID 504467, 2011; also: % is scaled to controls: 0 for no effect and ±100 for the full control effect; nearly all actives have a fitted effect of over 55% in size
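Cells (2,000 per well) received 5-fluorouridine plus test compound or DMSO and were incubated 16 hr at 37 °C, 5% CO2. Luciferase activity was read by luminescence 30 min after ONE-Glo addition; signal suppression marked inhibition of damage-induced ELG1 function.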
Numbers without * were called inactive; u = inconclusive; x = no result given. Calls follow the shape of the dose curve; as a rule, active = well fitted curve in the direction sought with a large enough effect; inconclusive = small, poorly fitted or top-dose-only effect, or another doubt; inactive = no such curve, though single readings can be large; an effect the other way counts as inactive or inconclusive. Potency is read from the fitted curve at half-maximal effect.

SMILES | A549 viability | Nrf2 block | Nrf2 ARE act | ELG1 repair inh
Cc1ccc2oc(=O)c(S(=O)(=O)c3ccc(C(C)(C)C)cc3)cc2c1 | 6% | 13% | 0% | x
Clc1ccc2[nH]cc(-c3nnnn3-c3ccc4ccccc4c3)c2c1 | -27% | 18µM* | 0% | -16%
Cc1cccc(N(C(=O)c2snc(C(N)=O)c2N)C(C(=O)NCC2CCCO2)c2ccc(N(C)C)cc2)c1 (stereo not given) | -1% | -5% | 0% | -17%
Cc1ccc2cc(CCNS(=O)(=O)c3ccc(Br)cc3)c(=O)[nH]c2c1C | -23% | 23µM* | 2% | u
CCOC(=O)C1CCCN(CCC(=O)Nc2ccc(OC)cc2OC)C1 (stereo not given) | -2% | 11% | -1% | x
CC(C)(C)OC(=O)COc1cc(OCC(=O)OC(C)(C)C)c2c(=O)cc(-c3ccccc3)oc2c1 | 16µM* | 23µM* | -2% | u
Cc1ccc(Nc2cc(C)nc3ccc(C)cc23)cc1 | u | u | 3% | 8.2µM*
CCOC(=O)c1scc(-c2ccc(C)cc2)c1S(=O)(=O)N1CCN(c2ccccc2F)CC1 | u | -11% | -1% | x
Cn1c(N)c(C(=O)CSc2n[nH]c(-c3ccccc3)n2)c(=O)n(C)c1=O | 7% | 4% | 0% | 6%
CC(C)(C)NC(=S)N/N=C\c1ccc(-c2ccc([N+](=O)[O-])cc2)o1 | -2% | u | 3% | 21µM*
COc1ccc(CNC(=O)c2c(C)oc3c2C(=O)c2ccccc2C3=O)cc1 | 4.6µM* | 4.1µM* | -5% | -6%
O=C(OCC(=O)N1CCN(C(=O)c2ccco2)CC1)c1cc(-c2ccc(F)cc2)nc2ccccc12 | 1% | -13% | 0% | 23µM*
COc1ccc(CCNC(=O)CCc2c(C)nc3cc(-c4ccccc4)nn3c2C)cc1OC | -12% | u | -3% | x
CCOc1ccc(NC(=O)c2ccncc2)cc1 | -3% | 3% | 0% | 22%
Cc1ccc(C(=O)NNC(=S)NC(=O)c2ccccc2)cc1 | u | 16µM* | 4% | x
Cc1ccc2nc(N/N=C/c3ccccc3C#N)nc(-c3ccccc3)c2c1 | -11% | u | 4% | 21µM*
CN(CC(=O)NCc1ccco1)C(=O)C1CC(=O)N(c2ccc3c(c2)OCCO3)C1 (stereo not given) | 4% | -1% | -1% | 12%
CCC(C)NC(=O)c1sc2ncccc2c1-n1c(C)ccc1C (stereo not given) | 1% | x | 4% | x
O=C(Cn1cc(CNC(=O)c2ccccc2)nn1)Nc1cc(C(F)(F)F)ccc1Cl | 0% | 8% | x | x
CCOC(=O)c1c(C)n(S(=O)(=O)c2ccc(C)cc2)c2ccc(NS(=O)(=O)c3ccc(C)cc3)cc12 | -3% | -15% | 2% | x
CCN(CC)S(=O)(=O)c1cc(NC(=O)CSc2nc3c(cc2C#N)C(=O)CC(C)(C)C3)ccc1C | u | 18µM* | 8% | 21µM*
Cc1c(C(=O)OCC(=O)N(C)c2ccccc2)oc2ccccc12 | -1% | u | 5% | u
Cc1nc(CS(=O)(=O)c2ccccc2)cc(N2CCN(c3ccccc3F)CC2)n1 | -1% | 21µM* | -1% | 7%
Cn1nc(C2CC2)cc1NC(=O)C1(C)CCN1C(=O)c1ccccc1CCc1ccccc1 (stereo not given) | x | x | 1% | x
CCOc1ccc2nc(N3CCCC(C(=O)Nc4ccc(Br)c(C)c4)C3)sc2c1 (stereo not given) | 0% | u | 1% | x
SMILES | A549 viability | Nrf2 block | Nrf2 ARE act | ELG1 repair inh
CC(=O)c1c(C)oc2ccc(N(C(=O)Oc3ccccc3)S(=O)(=O)c3ccccc3)cc12 | -1% | -12% | 5% | x
Cc1ccc(C)c(N2CCN(C(=O)CCS(=O)(=O)c3ccc4c(c3)CCN4C(=O)C3CC3)CC2)c1 | -4% | 26µM* | 0% | -14%
CCOC(=O)C1(CCCc2ccccc2)CCN(C(=O)CN2C(=O)CSC2=O)CC1 | -2% | -15% | 0% | 12µM*
Cc1ccc(C(=O)N2CCN(c3cc4c(cc3[N+](=O)[O-])n(C)c(=O)n4C)CC2)cc1 | -1% | -4% | 0% | -13%
O=C(Nc1cccc(-c2nnc(-c3ccco3)o2)c1)C(c1ccccc1)c1ccccc1 | -26% | 21µM* | 0% | 13µM*
CN(C)/C=N/c1c(C#N)cnn1-c1ccccc1 | 2% | 4% | -1% | -1%
Cc1ccc2occ(CC(=O)Nc3ccc(S(=O)(=O)N4CCCC(C)C4)cc3)c2c1 (stereo not given) | -25% | 21µM* | 0% | x
O=c1[nH]c2ccccc2n2c(=S)[nH]nc12 | -1% | 6% | 0% | -4%
O=C(N/N=C(\c1ccccc1)c1ccccn1)c1cccc([N+](=O)[O-])c1 | -14% | 9.2µM* | 0% | u
CCC(Sc1nc2nccnc2c(=O)n1Cc1ccccc1Cl)C(=O)NC1CCCCC1 (stereo not given) | 0% | 11% | 8% | x
Cc1ccc(OCCn2c(Br)nc3c2c(=O)n(C)c(=O)n3C)cc1 | -8% | 3% | 0% | 5.2µM*
COCCCNc1nc(-c2ccc(Cl)cc2)nc2ccccc12 | 6% | u | 2% | u
Cc1ccc(CCNC(=O)CN2C(=O)COc3ccc(S(=O)(=O)N4CCOCC4)cc32)cc1 | -5% | -6% | 0% | 7%
COc1ccc(-c2ccc(C(C)=O)cc2)cc1C1C2C=CCCC2(C)C(=O)N1Cc1ccccc1 (stereo not given) | u | 16µM* | x | x
Cc1nn(Cc2ccc(Cl)cc2)c(C)c1NC(=O)c1noc2c1CCc1ccccc1-2 | u | 16µM* | 0% | u
CCOc1ccc(NC(=O)CC2C(=O)N(c3ccccc3)C(=O)N2Cc2cccc(OC)c2)cc1 (stereo not given) | -6% | u | 0% | x
O=C(C1=C[C@H](C2CCCCC2)C[C@H](OCc2ccc(CO)cc2)O1)N1CCN(Cc2ccc3c(c2)OCO3)CC1 | u | 23µM* | 0% | -13%
CCOC(=O)C1CCCCN1C(=O)c1ccc2nc(Cc3ccc(OC)cc3)oc2c1 (stereo not given) | -3% | 1% | 2% | -6%
S=C(NC1CC2CCC1C2)N1CCN(c2cccc(Cl)c2)CC1 (stereo not given) | -10% | 16µM* | 3% | u
COC(=O)c1[nH]c2ccccc2c1NC(=O)CN1CCN(C/C=C/c2ccccc2)CC1 | -18% | u | 9% | 8.2µM*
Cc1ccc(C)c(NC(=O)CN(C)C(=O)c2cccc(S(=O)(=O)N3CCN(Cc4ccccc4)CC3)c2)c1 | -9% | 12µM* | 2% | u
CC(=O)Nc1ccc2c(c1)OCCOCCOc1cc(NC(C)=O)ccc1OCCO2 | 1% | 5% | -1% | -4%
CCc1nnc(SCC(=O)N(CC)c2ccccc2)c2cc3oc(C)cc3n12 | -1% | -28% | 5.6µM* | x
